Active and inactive are the calls of the source. Unless noted, how the calls were made is not given here.
Assays:
[1] = system: Wnt5a (protein binding on small-molecule microarray); test: Wnt5a binders on small-molecule microarray, primary screen, biophysical, 635/667 nm fluorescence (AID 1142); conditions: 635 nm fluorescence, higher = more signal;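 further: fluorescence read at 667 nm with signal to noise per printed feature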
[2] = cell viability in Huh7 cells, primary screen, cytotoxicity control for HCV replication inhibitor project, CellTiter-Glo luminescence, basal, 48 h (AID 1143); conditions: Huh7 HCV replicon, higher = more signal, called active from +8 up or from −8 down;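 further: Huh7 hepatoma cells carrying a hepatitis C replication reporter with no stimulus; test concentration not given here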
[3] = P. aeruginosa biofilm formation inhibitors, primary screen, PAO1 strain, BacTiter-Glo luminescence, LB-PBS (AID 1144); conditions: 12 h, higher = more signal
[4] = CREB reporter modulators without forskolin, primary screen, cell-based, PC12, CRE-LacZ reporter, unstimulated (AID 1145); conditions: no forskolin, luminescence, 4.5 h, higher = more signal, called active from +8 up or from −8 down
[5] = CREB reporter modulators under forskolin, primary screen, cell-based, PC12, CRE-LacZ reporter, forskolin-stimulated (AID 1146); conditions: luminescence, 4.5 h, higher = more signal, called active from +8 up or from −8 down;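 further: PC12 cells with 6xCRE LacZ reporter stimulated by forskolin 10 µM; beta-galactosidase reporter signal reflecting CREB driven transcription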
[6] = target: Streptavidin (Streptomyces avidinii) (UniProt P22629); test: streptavidin binders on small-molecule microarray, primary screen, artefact control for SMM compound annotation, biophysical, 635/667 nm fluorescence (AID 1147); conditions: streptavidin binding, higher = more signal;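 further: signal reflects streptavidin binding to arrayed compounds as a control protein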
Streptavidin (Streptomyces avidinii), sequence (P22629 whole entry, looked up): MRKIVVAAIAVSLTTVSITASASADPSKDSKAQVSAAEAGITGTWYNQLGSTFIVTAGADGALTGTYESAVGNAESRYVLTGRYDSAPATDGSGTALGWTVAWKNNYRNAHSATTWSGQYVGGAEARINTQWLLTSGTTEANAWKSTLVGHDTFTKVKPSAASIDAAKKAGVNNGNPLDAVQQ

[7] = small-molecule binders of probe aInhba, primary screen, biochemical, small-molecule microarray, 635/667 nm fluorescence (AID 1148); conditions: higher = more signal;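 further: score merges 667nm spot fluorescence with signal-to-noise for antibody binding to printed compounds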
Torsin-1A (Homo sapiens) [8] = target: Torsin-1A (Homo sapiens) (UniProt O14656); test: torsin A binders from cell lysate, primary screen, small-molecule microarray, wild-type, 635/667 nm (AID 1149); conditions: COS7 hTOR1A-WT lysate, 635 nm fluorescence, higher = more signal
Torsin-1A (Homo sapiens), sequence (O14656 whole entry, looked up): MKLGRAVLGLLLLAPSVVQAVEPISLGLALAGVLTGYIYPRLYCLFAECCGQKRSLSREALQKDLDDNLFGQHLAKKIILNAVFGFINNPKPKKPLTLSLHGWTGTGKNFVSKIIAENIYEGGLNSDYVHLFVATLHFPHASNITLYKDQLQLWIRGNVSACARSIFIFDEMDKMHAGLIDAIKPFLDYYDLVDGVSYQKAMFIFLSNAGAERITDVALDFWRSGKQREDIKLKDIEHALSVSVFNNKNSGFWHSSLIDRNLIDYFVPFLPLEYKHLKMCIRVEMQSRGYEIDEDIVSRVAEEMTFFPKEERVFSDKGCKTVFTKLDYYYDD

Torsin-1A (Homo sapiens) [9] = target: Torsin-1A (Homo sapiens) (UniProt O14656); test: small-molecule binders of mutant TOR1A in lysate, primary screen, cell lysate, small-molecule microarray, COS7 lysate, 635/667 nm fluorescence (AID 1150); conditions: COS7 hTOR1A mutant lysate, 635 nm fluorescence, higher = more signal;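 further: score pools 667 nm emission and signal to noise measuring lysate protein binding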
[10] = system: Sonic hedgehog protein (Shh); test: small-molecule binders of Shh protein, primary screen, biochemical, small-molecule microarray, 635/667 nm fluorescence (AID 1151); conditions: small-molecule microarray binding, 635 nm fluorescence; higher = more signal;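 further: Shh protein binding to compounds spotted on small-molecule microarray slides; score combines spot fluorescence intensity with signal-to-noise across triplicate slides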
[11] = E. coli DRC41 culture turbidity changes, primary screen, E. coli filamentation inducer project, strain DRC41, OD650, 48 h (AID 1152);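 further: E. coli MC1000 strain DRC41 lacking acrAB efflux pump and sulA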; conditions: E. coli DRC41 (acrAB sulA), higher = more signal, called active from +8 up or from −8 down
[12] = small-molecule binders of probe aLefty1, primary screen, biochemical, small-molecule microarray, 635/667 nm fluorescence (AID 1153); conditions: higher = more signal;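 further: score merges spot fluorescence with signal-to-noise ratio from the scanned slide images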
[13] = PSAC antagonists in infected red cells, primary screen, cell-based, P. falciparum Indochina, OD700, 1 h (AID 1154); conditions: P. falciparum Indochina infected RBC osmotic lysis, higher = more signal, called active from +8 up or from −8 down
[14] = PSAC antagonists in infected red cells, primary screen, cell-based, P. falciparum Indochina, OD700, 2 h (AID 1155);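 further: lysis reports solute entry through the parasite surface anion channel PSAC; channel blockers reduce lysis of infected cells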; conditions: P. falciparum Indochina infected erythrocytes, osmotic lysis OD700; higher = more signal, called active from +8 up or from −8 down
[15] = osmotic lysis modulators in infected erythrocytes, primary screen, PSAC antagonist project, cell-based, P. falciparum Indochina, OD700, 3 h (AID 1156); conditions: higher = more signal, called active from +8 up or from −8 down
[16] = PSAC antagonists in infected red cells, primary screen, cell-based, P. falciparum Indochina, OD700, 18 h (AID 1157); conditions: P. falciparum Indochina infected erythrocytes, osmotic lysis OD700, 18 h; higher = more signal, called active from +8 up or from −8 down
[17] = modulators of S6 phosphorylation in cells, primary screen, cell-based, A549, cytoblot, luminescence, serum-stimulated (AID 1158); conditions: A549 phospho-S6 cytoblot, 5 h, higher = more signal;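 further: serum-stimulated A549 lung adenocarcinoma cells; signal is phosphorylated S6 detected by cytoblot immunostaining with HRP secondary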
[18] = target: NADPH oxidase 2 (Homo sapiens) (UniProt P04839); test: NOX2-dependent H2O2 signal modulators, primary screen, NOX inhibitor project, cell-based, HEK293-NOX2, PMA-stimulated, Amplex Red fluorescence (AID 1159); conditions: 45 min, higher = more signal, called active from +8 up or from −8 down; further: test concentration not given here
NADPH oxidase 2 (Homo sapiens), sequence (P04839 whole entry, looked up): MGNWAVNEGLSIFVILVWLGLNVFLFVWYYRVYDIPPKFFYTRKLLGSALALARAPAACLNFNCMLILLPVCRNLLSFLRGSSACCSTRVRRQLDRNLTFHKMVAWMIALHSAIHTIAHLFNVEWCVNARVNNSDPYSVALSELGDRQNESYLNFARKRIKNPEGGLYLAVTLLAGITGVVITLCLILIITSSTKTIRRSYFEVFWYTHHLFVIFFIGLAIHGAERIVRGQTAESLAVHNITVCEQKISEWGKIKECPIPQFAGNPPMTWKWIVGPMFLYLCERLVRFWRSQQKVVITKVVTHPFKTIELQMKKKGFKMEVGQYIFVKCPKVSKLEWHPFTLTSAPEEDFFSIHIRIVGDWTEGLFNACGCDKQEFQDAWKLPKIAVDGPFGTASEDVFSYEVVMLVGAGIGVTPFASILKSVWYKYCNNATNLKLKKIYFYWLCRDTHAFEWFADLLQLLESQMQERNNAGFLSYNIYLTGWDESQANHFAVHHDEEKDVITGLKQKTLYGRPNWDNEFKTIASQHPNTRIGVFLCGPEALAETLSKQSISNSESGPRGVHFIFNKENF

[19] = target: NADPH oxidase 4 (Homo sapiens) (UniProt Q9NPH5); test: NOX4-dependent H2O2 signal modulators, primary screen, NOX inhibitor project, cell-based, HEK293-NOX4, tetracycline-induced, Amplex Red fluorescence (AID 1160); conditions: 45 min, higher = more signal, called active from +8 up or from −8 down
NADPH oxidase 4 (Homo sapiens), sequence (Q9NPH5 whole entry, looked up): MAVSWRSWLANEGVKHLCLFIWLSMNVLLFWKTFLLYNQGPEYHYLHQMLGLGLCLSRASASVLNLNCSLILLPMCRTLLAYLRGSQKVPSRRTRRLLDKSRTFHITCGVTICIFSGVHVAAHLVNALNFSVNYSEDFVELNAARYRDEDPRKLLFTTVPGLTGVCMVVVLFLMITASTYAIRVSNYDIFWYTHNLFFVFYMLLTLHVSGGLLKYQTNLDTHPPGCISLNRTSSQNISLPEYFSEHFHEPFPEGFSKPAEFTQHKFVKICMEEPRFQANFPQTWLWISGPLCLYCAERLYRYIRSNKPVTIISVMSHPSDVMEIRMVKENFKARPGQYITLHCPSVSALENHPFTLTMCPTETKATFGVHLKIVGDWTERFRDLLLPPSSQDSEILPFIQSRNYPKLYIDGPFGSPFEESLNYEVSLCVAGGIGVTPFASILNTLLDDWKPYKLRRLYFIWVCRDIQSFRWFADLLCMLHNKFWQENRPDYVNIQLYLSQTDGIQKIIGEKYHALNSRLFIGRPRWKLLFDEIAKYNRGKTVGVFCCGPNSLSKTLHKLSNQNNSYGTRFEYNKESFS

[20] = target: NADPH oxidase 5 (Homo sapiens) (UniProt Q96PH1); test: NOX5-dependent H2O2 signal modulators, primary screen, NOX inhibitor project, cell-based, HEK293-NOX5, Amplex Red fluorescence (AID 1161); conditions: HEK293-NOX5, ionomycin, 45 min, higher = more signal
NADPH oxidase 5 (Homo sapiens), sequence (Q96PH1 whole entry, looked up): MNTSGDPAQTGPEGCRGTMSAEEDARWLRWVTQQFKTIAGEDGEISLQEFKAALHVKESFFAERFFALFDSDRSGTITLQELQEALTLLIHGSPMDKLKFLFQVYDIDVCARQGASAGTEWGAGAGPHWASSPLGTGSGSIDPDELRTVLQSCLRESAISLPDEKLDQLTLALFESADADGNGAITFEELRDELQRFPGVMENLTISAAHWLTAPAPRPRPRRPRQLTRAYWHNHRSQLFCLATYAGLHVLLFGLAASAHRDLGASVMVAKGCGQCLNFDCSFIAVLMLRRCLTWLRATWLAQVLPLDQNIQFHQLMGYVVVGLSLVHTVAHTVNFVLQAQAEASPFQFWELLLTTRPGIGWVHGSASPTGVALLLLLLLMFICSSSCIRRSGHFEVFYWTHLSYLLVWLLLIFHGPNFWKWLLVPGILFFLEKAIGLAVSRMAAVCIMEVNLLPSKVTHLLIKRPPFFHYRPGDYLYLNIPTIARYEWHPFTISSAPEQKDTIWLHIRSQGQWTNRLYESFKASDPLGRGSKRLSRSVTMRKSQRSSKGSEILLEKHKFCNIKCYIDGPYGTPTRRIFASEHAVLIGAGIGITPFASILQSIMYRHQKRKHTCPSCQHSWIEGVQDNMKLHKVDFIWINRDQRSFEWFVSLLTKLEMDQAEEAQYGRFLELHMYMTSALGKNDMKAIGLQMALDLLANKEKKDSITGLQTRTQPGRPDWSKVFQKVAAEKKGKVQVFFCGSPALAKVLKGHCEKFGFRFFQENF

## CCN(CC)CC(O)CN1CCCCc2nc(C)c(C)cc21 (stereo not given)
[1]
  composite z-score: 0.0321
[2]
  z-score: -1.1 (inactive)
[3]
  z-score: -1.67 (inactive)
[4]
  z-score: -0.161 (inactive)
[5]
  z-score: -0.71 (inactive)
[6]
  composite z-score: 0.551
[7]
  composite z-score: -0.183
Torsin-1A (Homo sapiens) [8]
  composite z-score: 0.57
Torsin-1A (Homo sapiens) [9]
  composite z-score: 0.029
[10]
  composite z-score: 0.261
[11]
  z-score: 0.219 (inactive)
[12]
  composite z-score: -0.0544
[13]
  z-score: -0.446 (inactive)
[14]
  z-score: -1.31 (inactive)
[15]
  z-score: 0.273 (inactive)
[16]
  z-score: -1.55 (inactive)
[17]
  z-score: 1.43
[18]
  z-score: 0.776 (inactive)
[19]
  z-score: -0.622 (inactive)
[20]
  z-score: 0.419

## CC(CCC(=O)OC[C@H]1O[C@H](C#Cc2ccccc2)C=C[C@@H]1Oc1ccc(C)cc1)=NO[C@@H](C)c1cc(-c2c(C)cc(C)cc2C)no1
[1]
  composite z-score: -0.693
[2]
  z-score: -0.629 (inactive)
[3]
  z-score: -0.702 (inactive)
[4]
  z-score: 0.085 (inactive)
[5]
  z-score: 1.02 (inactive)
[6]
  composite z-score: -0.831
[7]
  composite z-score: -0.242
Torsin-1A (Homo sapiens) [8]
  composite z-score: -2.59
Torsin-1A (Homo sapiens) [9]
  composite z-score: -1.74
[10]
  composite z-score: -0.719
[11]
  z-score: 0.357 (inactive)
[12]
  composite z-score: -0.0929
[13]
  z-score: 1.34 (inactive)
[14]
  z-score: 0.674 (inactive)
[15]
  z-score: 1.23 (inactive)
[16]
  z-score: 0.221 (inactive)
[17]
  z-score: 0.814
[18]
  z-score: 0.731 (inactive)
[19]
  z-score: 0.344 (inactive)
[20]
  z-score: 0.287

## CON=C(C)CCC(=O)OC[C@H]1O[C@H](C#Cc2ccccc2)C=C[C@@H]1Oc1ccc(C)cc1
[1]
  composite z-score: 0.0488
[2]
  z-score: -1.85 (inactive)
[3]
  z-score: -0.0775 (inactive)
[4]
  z-score: 0.415 (inactive)
[5]
  z-score: 1.24 (inactive)
[6]
  composite z-score: 0.0457
[7]
  composite z-score: -0.016
Torsin-1A (Homo sapiens) [8]
  composite z-score: 0.552
Torsin-1A (Homo sapiens) [9]
  composite z-score: -0.0451
[10]
  composite z-score: 0.597
[11]
  z-score: -2.47 (inactive)
[12]
  composite z-score: -0.0141
[13]
  z-score: 2.13 (inactive)
[14]
  z-score: 0.277 (inactive)
[15]
  z-score: -0.73 (inactive)
[16]
  z-score: 0.073 (inactive)
[17]
  z-score: -0.57
[18]
  z-score: -2.16 (inactive)
[19]
  z-score: -2.25 (inactive)
[20]
  z-score: -0.0339

## CO[C@H]1COC(=O)[C@H](C)COC(=O)[C@@H](OCc2ccccc2)C=C[C@@H]1C
[1]
  composite z-score: -0.19
[2]
  z-score: -0.108 (inactive)
[3]
  z-score: -0.462 (inactive)
[4]
  z-score: -0.745 (inactive)
[5]
  z-score: -0.786 (inactive)
[6]
  composite z-score: -0.316
[7]
  composite z-score: -0.273
Torsin-1A (Homo sapiens) [8]
  composite z-score: 0.489
Torsin-1A (Homo sapiens) [9]
  composite z-score: 0.214
[10]
  composite z-score: 0.307
[11]
  z-score: 0.623 (inactive)
[12]
  composite z-score: -0.193
[13]
  z-score: 0.345 (inactive)
[14]
  z-score: 0.0669 (inactive)
[15]
  z-score: -0.258 (inactive)
[16]
  z-score: 0.0584 (inactive)
[17]
  z-score: 0.893
[18]
  z-score: -0.596 (inactive)
[19]
  z-score: 0.603 (inactive)
[20]
  z-score: 0.214

## COC(=O)CC=C[C@@H](C)[C@@H](C=NOC[C@@H](O)COCc1ccco1)NS(=O)(=O)c1ccc(C)cc1
[1]
  composite z-score: 0.102
[2]
  z-score: 0.0032 (inactive)
[3]
  z-score: 0.91 (inactive)
[4]
  z-score: -0.715 (inactive)
[5]
  z-score: -0.0491 (inactive)
[6]
  composite z-score: -0.601
[7]
  composite z-score: -0.209
Torsin-1A (Homo sapiens) [8]
  composite z-score: 1.11
Torsin-1A (Homo sapiens) [9]
  composite z-score: 1.24
[10]
  composite z-score: 1.89
[11]
  z-score: 0.132 (inactive)
[12]
  composite z-score: -0.186
[13]
  z-score: 1.25 (inactive)
[14]
  z-score: 0.418 (inactive)
[15]
  z-score: 0.0934 (inactive)
[16]
  z-score: 0.391 (inactive)
[17]
  z-score: -0.689
[18]
  z-score: 0.017 (inactive)
[19]
  z-score: -0.202 (inactive)
[20]
  z-score: -0.106

## CC(C)CON=C1C[C@@H](O)[C@@H](O)[C@@H]2[C@@H]3C(=O)N(Cc4ccc5c(c4)OCO5)C(=O)[C@@H]3CC[C@@H]12
[1]
  composite z-score: 0.199
[2]
  z-score: -0.415 (inactive)
[3]
  z-score: -0.488 (inactive)
[4]
  z-score: 0.241 (inactive)
[5]
  z-score: 0.384 (inactive)
[6]
  composite z-score: 0.289
[7]
  composite z-score: -0.0645
Torsin-1A (Homo sapiens) [8]
  composite z-score: -0.515
Torsin-1A (Homo sapiens) [9]
  composite z-score: 0.203
[10]
  composite z-score: 0.108
[11]
  z-score: -0.0395 (inactive)
[12]
  composite z-score: -0.28
[13]
  z-score: 7.64 (inactive)
[14]
  z-score: 0.859 (inactive)
[15]
  z-score: -0.0127 (inactive)
[16]
  z-score: 0.548 (inactive)
[17]
  z-score: -0.333
[18]
  z-score: -0.569 (inactive)
[19]
  z-score: 0.409 (inactive)
[20]
  z-score: 0.443

## CC(=O)OC[C@H]1O[C@H](CC=NO[C@@H](C)c2cc(-c3c(C)cc(C)cc3C)no2)C=C[C@@H]1OC(C)=O
[1]
  composite z-score: -0.184
[2]
  z-score: 0.125 (inactive)
[3]
  z-score: -0.176 (inactive)
[4]
  z-score: 0.173 (inactive)
[5]
  z-score: 0.481 (inactive)
[6]
  composite z-score: 0.897
[7]
  composite z-score: -0.175
Torsin-1A (Homo sapiens) [8]
  composite z-score: 0.213
Torsin-1A (Homo sapiens) [9]
  composite z-score: -0.31
[10]
  composite z-score: 0.0602
[11]
  z-score: 0.11 (inactive)
[12]
  composite z-score: -0.101
[13]
  z-score: 2.12 (inactive)
[14]
  z-score: 0.629 (inactive)
[15]
  z-score: 1.12 (inactive)
[16]
  z-score: 0.343 (inactive)
[17]
  z-score: -0.194
[18]
  z-score: -1.27 (inactive)
[19]
  z-score: -0.444 (inactive)
[20]
  z-score: -2.99

## O=C1CCCC=C1C(O)c1ccc([N+](=O)[O-])cc1 (stereo not given)
[1]
  composite z-score: 0.042
[2]
  z-score: 1.18 (inactive)
[3]
  z-score: 0.843 (inactive)
[4]
  z-score: -0.706 (inactive)
[5]
  z-score: 0.126 (inactive)
[6]
  composite z-score: 0.0753
[7]
  composite z-score: -0.212
Torsin-1A (Homo sapiens) [8]
  composite z-score: 0.911
Torsin-1A (Homo sapiens) [9]
  composite z-score: 0.0183
[10]
  composite z-score: -0.676
[11]
  z-score: 0.134 (inactive)
[12]
  composite z-score: -0.217
[13]
  z-score: -0.487 (inactive)
[14]
  z-score: -0.347 (inactive)
[15]
  z-score: -0.324 (inactive)
[16]
  z-score: -0.342 (inactive)
[17]
  z-score: 0.317
[18]
  z-score: 1.42 (inactive)
[19]
  z-score: 0.262 (inactive)
[20]
  z-score: -0.56

## CCOC(=O)CCN1C(=O)[C@H]2[C@H]3[C@H](O)[C@H](O)CC(=O)[C@@H]3CC[C@H]2C1=O
[1]
  composite z-score: 0.352
[2]
  z-score: -0.19 (inactive)
[3]
  z-score: -0.401 (inactive)
[4]
  z-score: 0.527 (inactive)
[5]
  z-score: -0.671 (inactive)
[6]
  composite z-score: 0.182
[7]
  composite z-score: -0.179
Torsin-1A (Homo sapiens) [8]
  composite z-score: 0.205
Torsin-1A (Homo sapiens) [9]
  composite z-score: 0.5
[10]
  composite z-score: 0.757
[11]
  z-score: -0.851 (inactive)
[12]
  composite z-score: -0.407
[13]
  z-score: 0.781 (inactive)
[14]
  z-score: 0.411 (inactive)
[15]
  z-score: -0.737 (inactive)
[16]
  z-score: 0.305 (inactive)
[17]
  z-score: -0.373
[18]
  z-score: 0.583 (inactive)
[19]
  z-score: 0.41 (inactive)
[20]
  z-score: -0.0545
